Rin1 Abl inh = inhibitors of human Rin1-Abl protein interaction. P00519+Q13671. TR-FRET Rin1/Abl binding, biochemical. inhibition, % at 7.35 µM. actives 0.4% (n = 360,000); in the data active means inhibition above about 5%, passing the limit was not always enough
LYPLA1 inh = LYPLA1 (human) inhibition in PME1 counter-screen. O75608. recombinant LYPLA1, FP-Rh probe fluorescence polarization. inhibition, % at 5.9 µM. actives 0.16% (n = 320,000);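 active means inhibition above the mean of all tested compounds plus 3 SD, set per campaign, cut at about 14% in these data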;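 further: inhibitors block serine hydrolase probe labeling of LYPLA1 so polarization falls; 0% = enzyme with DMSO and 100% = wells lacking LYPLA1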
p97 inhibitor = human p97 ATPase inhibition. recombinant p97 ATPase, Kinase-Glo ATP luminescence, 3 h. P55072. inhibition, % at 8 µM. actives 0.42% (n = 220,000); in the data active means inhibition above about 15%;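 further: 0% = DMSO vehicle and 100% = wells lacking enzyme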
LYPLA2 inh = blocks human lysophospholipase 2, a PME1 counter-screen. O95372. recombinant LYPLA2, FP-Rh probe fluorescence polarization. inhibition, % at 5.9 µM. actives 0.38% (n = 320,000). AID 2177;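 active means inhibition above the screen-wide mean plus 3 SD, limit set per campaign, cut at about 26% in these data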;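 further: 0% = LYPLA2 with DMSO and 100% = wells lacking LYPLA2 enzyme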
PREPL inhibitor = inhibits the human prolyl oligopeptidase-like enzyme. Q4J6C6. recombinant PREPL, fluorescence polarization activity-based probe. inhibition, % at 5.96 µM. actives 0.68% (n = 320,000). AID 2751;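 further: 0% = enzyme with DMSO and 100% = wells lacking enzyme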
Hck-Nef inh = blocks Nef-activated human Hck kinase | P08631 | Recombinant Hck-YEEI plus Nef, Z-Lyte FRET kinase assay | inhibition, % at 20 µM | actives 0.68% (n = 220,000) | AID 463187;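 active means Hck-Nef kinase inhibition above about 50%, limit read from the data; inactive means inhibition below that limit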;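 further: 0% = DMSO with Hck plus Nef and 100% = Hck alone without Nef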
p97 confirm = human p97 ATPase inhibition, confirmation. recombinant p97 ATPase, Kinase-Glo ATP luminescence. shares compounds with p97 inhibitor. inhibition, % at 8 µM. actives 44% (n = 760);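 active means percent inhibition of p97 ATPase above a set limit, the primary screen's mean plus 3 SD, cut at about 15% in these data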;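 further: 0% = DMSO wells and 100% = wells lacking p97 protein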
LYPLA1 confirm = counter-screen for PME1 inhibitors: confirmation of human LYPLA1 inhibitors | actives 69% (n = 480) | shares compounds with LYPLA1 inh | inhibition, % at 5.9 µM | recombinant LYPLA1, FP-Rh probe fluorescence polarization;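 active means mean inhibition across replicates above the hit cutoff set in the primary screen, cut at about 15% in these data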;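 further: loss of FP-Rh probe labeling of LYPLA1 seen as lower polarization; 0% = LYPLA1 with DMSO and 100% = wells lacking LYPLA1 enzyme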
LYPLA2 confirm = counter-screen for PME1 inhibitors: confirmation of human LYPLA2 inhibitors | inhibition, % at 5.9 µM | AID 2232 | actives 72% (n = 1,100) | recombinant LYPLA2, FP-Rh probe fluorescence polarization | shares compounds with LYPLA2 inh;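 active means mean inhibition across replicates above the hit cutoff set in the primary screen, cut at about 26% in these data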;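 further: blocked labeling of the enzyme by serine hydrolase FP-Rh probe lowers polarization; 0% = enzyme with DMSO and 100% = wells lacking LYPLA2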
PREPL inh cf = human PREPL inhibition, confirmation | shares compounds with PREPL inhibitor | recombinant PREPL, fluorescence polarization activity probe | inhibition, % at 5.96 µM | actives 67% (n = 2,000);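 further: 0% = protein with DMSO and 100% = wells lacking protein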
An asterisk follows results filed as active; / = no result shown. Rows were chosen to be rich in hits. Some 1.7% of all compounds tested hit in one or more screens of this group. Unless noted, no stated cut-off is given here; in the data, active means inhibition above about 43%; inactive means the rest.

SMILES	Rin1 Abl inh	LYPLA1 inh	p97 inhibitor	LYPLA2 inh	PREPL inhibitor	Hck-Nef inh	p97 confirm	LYPLA1 confirm	LYPLA2 confirm	PREPL inh cf
CC(C)(C)c1ccc(CC(=O)N2CCC2(C)C(=O)NS(=O)(=O)c2ccc3c(c2)CCO3)cc1 (stereo not given)	0.3	/	/	/	/	/	/	/	/	/
Cc1ccc(C(=O)NCCc2nnc3ccc(SCC(=O)N4CCCCC4)nn23)cc1	7.5	1.1	/	5.7	9.7	/	/	/	/	/
CCOC(=O)c1c(CC(C)C)csc1NC(C)=O	1.0	3.1	-2.1	2.6	0.4	3.4	/	/	/	/
C=CCn1c(NC(=O)c2ccccc2Cl)c(C#N)c2nc3ccccc3nc21	5.3	38.7*	43.3*	49.6*	27.2	5.8	27.6*	0.3	85.7*	/
CC1CCN(S(=O)(=O)N2CCC(C(=O)NCCc3ccccc3)CC2)CC1	3.9	5.2	/	6.7	-2.2	/	/	/	/	/
COc1ccc(NC(=S)Nc2ccc3nsnc3c2)cc1	0.4	60.9*	37.6*	86.2*	43.0	6.6	18.5*	0.2	20.0	/
Cc1ccccc1OCC(=O)NCCCNC(=O)c1ccncc1	0.5	-3.4	/	0.3	1.0	/	/	/	/	/
CC(=O)Oc1cc2cccc(OC(C)=O)c(=O)c2c(OC(C)=O)c1OC(C)=O	22.9*	-3.8	28.6*	-0.8	63.0*	12.7	4.2	/	/	34.9
Cc1ccsc1C=Nc1ccc(O)cc1	-1.3	38.3*	25.0*	40.5*	23.7	4.4	2.9	6.1	-0.5	/
Fc1ccccc1NC(=S)NCCc1cccc(Cl)c1	3.1	/	/	/	/	/	/	/	/	/
CCOc1ccc(NC(=S)Nc2ccc3nsnc3c2)cc1	3.3	66.2*	33.0*	89.8*	43.8*	0.2	29.5*	5.1	34.0*	13.1
C#CCOCCOCCOCCNc1nc(N2CCN(C(=O)[C@H](CCCCN)n3cc([C@@H](N)CC(C)C)nn3)CC2)nc(N2CCN(C(=O)[C@H](Cc3cc4ccccc4[nH]3)n3cc([C@@H](N)Cc4ccc(O)cc4)nn3)CC2)n1	2.4	0.0	20.6*	-3.1	49.3*	-1.7	16.5*	/	/	51.9*
COc1cc(/C=C2\C(=O)N(c3ccccc3)N=C2C)ccc1Oc1ccc([N+](=O)[O-])cc1[N+](=O)[O-]	-0.6	0.3	17.6*	30.7*	11.3	-3.1	8.7	/	17.8	/
CCn1c(=S)sc2c(=O)n(CC(=O)Nc3cccc(OC)c3)c(C)nc21	1.9	2.7	/	4.7	15.0	/	/	/	/	/
Cn1nc(-c2ccc(Cl)cc2)nc2c(=O)n(C)c(=O)nc1-2	/	85.2*	37.9*	90.2*	44.1*	0.1	40.7*	84.8*	89.0*	60.4*
COCC(=O)N1CCC(Oc2ccc(C(=O)NC3Cc4ccccc4C3)cc2)CC1	2.2	-3.4	/	-3.6	4.5	/	/	/	/	/
CC(C)N(C(=O)Nc1ccc2nsnc2c1)C(C)C	/	71.4*	42.0*	73.1*	41.3	18.5	16.6*	10.2	30.9*	/
COc1ccc(Cn2c(=N)c(C(=O)NC3CCCCC3)cc3c(=O)n4ccccc4nc32)cc1	-1.2	-0.6	/	-6.5	18.6	/	/	/	/	/
COc1ccc2[nH]c3c(=O)n(CCCC(=O)NC4CCCCC4C)c(=S)[nH]c3c2c1 (stereo not given)	-0.1	-3.1	/	-3.7	18.8	/	/	/	/	/
C#CCOCCOCCOCCNc1nc(N2CCN(C(=O)[C@H](Cc3ccc(O)cc3)n3cc([C@@H](N)CC(C)C)nn3)CC2)nc(N2CCN(C(=O)[C@H](Cc3cc4ccccc4[nH]3)n3cc([C@@H](N)CC(C)C)nn3)CC2)n1	/	-5.1	20.2*	-5.8	53.3*	-6.4	12.8	/	/	50.5*

Assay outcomes (PubChem BioAssay)
